Consider eight molecules from PubChem BioAssay (NCATS).

Where “and” joins values, the source holds several entries; their conditions need not be identical. Equal values may be shown once. Results filed as inconclusive are left out. A call without a number means that no potency is given here. Calls of active or inactive are those of the source. Calls follow the shape of the dose curve; as a rule, active = well fitted cell-killing curve with a large enough effect; inconclusive = small, poorly fitted or top-dose-only effect, or effect the other way; inactive = no such curve, though single readings can be large or run the other way.
Potency is read from the fitted curve at half-maximal effect.

The nature of the experiment: Viability qHTS for spleen associated tyrosine kinase inhibitor (SYKi) drug resistant MV4-11 cells (AID 1963824). Also: nearly all actives have a fitted effect of over 35% in size. The note with it: SYKi-resistant MV4-11 viability, CellTiter-Glo, 72 h; series mostly up to 45 µM. Put shortly:
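SYK inhibitor-resistant MV4-11 AML cells, 500 per well, added to predispensed compounds and incubated 72 hr at 37 C, 5% CO2. Viability measured by CellTiter-Glo luminescence after 10 min at room temperature.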
A general note: qHTS replaces the single test concentration by a dilution series.
Take `CC1(C)CC[C@]2(C(=O)O[C@@H]3O[C@H](CO)[C@@H](O)[C@H](O)[C@H]3O)CC[C@]3(C)C(=CCC4[C@@]5(C)C[C@@H](O)[C@H](O)[C@@](C)(CO)C5CC[C@]43C)C2[C@@H]1O` (stereo partly drawn): the Potency entry is “inactive”.

As to `CC(=O)[C@@H]1CC[C@]2(C(=O)O)CC[C@]3(C)C(CCC4[C@@]5(C)CC[C@H](O)C(C)(C)C5CC[C@]43C)C12` (stereo partly drawn), the Potency was 7.09 µM (active).

Take `CC(=O)N[C@@H](CC(=O)O)C(=O)N[C@@H](CCC(=O)O)C(=O)N[C@H](C(=O)N[C@@H](CC(=O)O)C(=O)Nc1ccc2c(C)cc(=O)oc2c1)C(C)C`: the Potency was 6.51 µM (active).

As to `CCCc1cc(C)[nH]c(=O)c1CNC(=O)c1cc(-c2ccc(N3CCN(C(C)C)CC3)nc2)cc2c1cnn2C(C)C`, the Potency was 8.2 µM (active) and 8.33 µM (active).

In the case of `C/C=C(\C)C(=O)OC1C(C)C2(O)C3C=C(C)C(=O)C3CC(CO)=CC2C2C(C)(C)C12OC(C)=O` (stereo not drawn), the Potency result is “inactive”.

For the molecule `CC1CCC2(C(=O)O)CCC3(C)C(=CCC4C5(C)CCC(OC(=O)/C=C/c6ccccc6)C(C)(C)C5CCC43C)C2C1C` (stereo not drawn), the Potency result is “inactive”.

Consider `CC1(C)C=CN2C(=O)C3=CCCN3C(=O)[C@@H]2C[C@@]12Nc1ccccc1C2=O`, for which the Potency result was “inactive”.

Regarding `CC(=O)OCC(=O)[C@@]12O[C@@H]1C[C@H]1[C@@H]3CC=C4C[C@@H](O)CC[C@]4(C)[C@H]3CC[C@@]12C`, the Potency was 18.4 µM (active).
